About 83,000 compounds went through this panel and 20% of them were active in at least one assay; those are over-represented in the sample as a whole.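 How to read the values: 0–100, growth inhibition (40 = 60% inhibited); 0, no net growth; -100 to 0, cell death (-40 = 40% of starting cells died; -100 = all dead).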 Unmarked numbers belong to inactive results. The source made the active and inactive calls. The calls were made as follows: active = growth percent below 10; inactive = the rest.

Common to all, as to experiment: NCI-60 one-dose screen, 48 h (100 = growth as untreated, 0 = no growth, -100 = all killed)
What all share (settings): 10 µM

The subject of experiment [1] is BT-549 breast.
Experiment [2] concerns MDA-MB-435 melanoma.
Experiment [3] deals with SW-620 colon.
Experiment [4] concerns MCF7 breast.
Experiment [5] concerns HCT-116 colon.
For experiment [6], the system named is HCC-2998 colon.
The test system of experiment [7] is KM12 colon.

For `N#CCCN(NC(=O)OCc1ccccc1)C(=O)OCc1ccccc1`, the growth is 109% in experiment [1]; 105% in experiment [2]; 102% in experiment [3]; 107% in experiment [4]; 95.4% in experiment [5]; 106% in experiment [6]. The growth in experiment [7] is 109%.
As for `COc1ccc(OC)c(/C=C/c2nc(SC)n(-c3ccc(Cl)cc3)n2)c1`, the growth in experiment [1] was 80%; in experiment [2], 8.73% (active); in experiment [3] it was 77.4%; in experiment [4], 46.7%; in experiment [5], 59.8%; in experiment [6], 69.6%. The growth in experiment [7] was 53.1%.
In the case of `O=C(C[P+](c1ccccc1)(c1ccccc1)c1ccccc1)C[P+](c1ccccc1)(c1ccccc1)c1ccccc1`, the growth is -89.2% (active) in experiment [1]; -80.6% (active) in experiment [2]; -71.9% (active) in experiment [3]; -69.8% (active) in experiment [4]; -93.3% (active) in experiment [5]; -83.9% (active) in experiment [6]. In experiment [7], the growth is -75.5% (active).
Regarding `Oc1[nH]c2cc(Cl)ccc2c1/C=c1/ccc2c(c1)N=C(c1cc(F)cc(F)c1)N=2`, the growth in experiment [1] is 37.5%; in experiment [2], -32.5% (active); in experiment [3], 24.8%; in experiment [4] it was 11%; in experiment [5] it was 18.8%; in experiment [6], 58%. Besides, the growth in experiment [7] is 13.1%.
As to `COc1ccc(N2C(=O)C3c4[nH]c5ccc(OCc6ccccc6)cc5c4C4CCC(C(C)C)CC4C3C2=O)cc1` (centres undefined), the growth in experiment [1] is 104%; in experiment [2], 104%; in experiment [3] it was 87.9%; in experiment [4] it was 95.2%; in experiment [5], 109%; in experiment [6], 116%. Further, the growth in experiment [7] is 105%.
As for `Cc1ncc(-c2ccoc2)c(NC2CCCCCC2)n1`, the growth is 115% in experiment [1]; 110% in experiment [2]; 111% in experiment [3]; 112% in experiment [4]; 99.8% in experiment [5]; 105% in experiment [6]. The growth in experiment [7] was 105%.
On to `CC(=O)N1N=C(c2ccc(Cl)cc2)CC1c1sc(Cl)nc1Cl` (centres undefined), for which the growth is 89.9% in experiment [1]; 89.2% in experiment [2]; 102% in experiment [3]; 85.9% in experiment [4]; 75.9% in experiment [5]; 94.8% in experiment [6]. Also, the growth in experiment [7] was 93.5%.
Regarding `O=C(N/N=C\c1cc(Cl)ccc1[N+](=O)[O-])c1ccco1`, the growth is 101% in experiment [1]; 100% in experiment [2]; 102% in experiment [3]; 57% in experiment [4]; 113% in experiment [5]; 103% in experiment [6]. For the same compound, in experiment [7], the growth was 102%.
As for `O=C1NC(=O)c2ncccc21`, the growth was 91.1% in experiment [1]; 100% in experiment [2]; 120% in experiment [3]; 95.5% in experiment [4]; 102% in experiment [5]; 103% in experiment [6]. Moreover, the growth in experiment [7] was 107%.
With `CCN(CC)CCOc1nc2ccc(OC)cc2c2c1-c1ccc(OC)cc1C2=O`, the growth in experiment [1] was 65.1%; in experiment [2], -22.7% (active); in experiment [3], -59.4% (active); in experiment [4] it was -58.6% (active); in experiment [5] it was -98.3% (active); in experiment [6], 38.6%. Besides, the growth in experiment [7] was -82% (active).
For `Cc1ccc(S(=O)(=O)Oc2ccc3c4c(c(=O)oc3c2)CCCCC4)cc1`, the growth is 47.3% in experiment [1]; 57% in experiment [2]; 30.2% in experiment [3]; 50.5% in experiment [4]; 36.7% in experiment [5]; 51.4% in experiment [6]. Further, the growth in experiment [7] is 35.3%.
`COc1ccc(Oc2nc(NC3CCCC3)nc(Sc3ccc(OC)cc3)n2)cc1`: the growth in experiment [1] was 91.9%; in experiment [2] it was 89%; in experiment [3], 87.9%; in experiment [4], 69.3%; in experiment [5], 45.1%; in experiment [6], 98.8%. The growth in experiment [7] was 83.9%.
Turning to `COc1ccc(-c2nn(-c3cccc(NC(=O)Nc4cc(C(F)(F)F)cc(C(F)(F)F)c4)c3)cc2-c2ccncc2)cc1Cl`, the growth in experiment [1] was -1.8% (active); in experiment [2], -42.8% (active); in experiment [3], 10.9%; in experiment [4] it was 0.561% (active); in experiment [5], -22% (active); in experiment [6], 8.03% (active). Besides, the growth in experiment [7] is -2.5% (active).
Turning to `N#Cc1ncc(-c2cc(F)c(F)c(F)c2)c(NC2CCCCCC2)n1`, the growth in experiment [1] was 100%; in experiment [2], 95.5%; in experiment [3], 92.8%; in experiment [4] it was 79.1%; in experiment [5] it was 84.4%; in experiment [6], 91.9%. Besides, the growth in experiment [7] was 78.7%.
`COc1cc(/C=C\c2cc(OC)c(OC)c(OC)c2)cc(NS(=O)(=O)c2ccc(Cl)cc2)c1OC`: the growth was 40.6% in experiment [1]; -39.1% (active) in experiment [2]; 30.4% in experiment [3]; 26.5% in experiment [4]; 14.7% in experiment [5]; 18.6% in experiment [6]. In addition, in experiment [7], the growth is 25.1%.
On to `Cc1ccc(N=Nc2c(N)nc(N)[nH]c2=O)cc1C`, for which the growth in experiment [1] is 98.5%; in experiment [2] it was 95.1%; in experiment [3], 102%; in experiment [4] it was 94.4%; in experiment [5], 96.8%; in experiment [6], 113%. Further, the growth in experiment [7] was 111%.
`Nc1ccc2c(c1)C1(CCC2)NC(=O)NC1=O` (centres undefined): the growth in experiment [1] is 102%; in experiment [2], 102%; in experiment [3], 104%; in experiment [4] it was 97.2%; in experiment [5], 101%; in experiment [6], 115%. In addition, in experiment [7], the growth was 102%.

Values taken from PubChem BioAssay (NCI).
